Test results published in PubChem BioAssay (NCI).
The panel holds about 79,000 compounds, 15% with a hit somewhere; the sample as a whole holds those more often. Calls of active or inactive are those of the source. Rule as the data show it: active = growth inhibition above about 70%; inactive = the rest.

How the values were obtained:
[1] = NCI Yeast Anticancer Drug Screen. Data for the rad52 strain (AID 147);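 also: 0% = growth of vehicle-treated control cultures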; conditions: S. cerevisiae rad52 mutant growth inhibition, stronger effect = higher value
In short: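 Here a repair-compromised yeast strain receives each compound; its growth is then quantified and normalised to vehicle-only controls.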

[2] = NCI Yeast Anticancer Drug Screen. Data for the wt1 strain (AID 149);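 also: 0% = growth of vehicle-treated wt1 cultures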; conditions: S. cerevisiae wt1 strain (SPY 50644) growth inhibition, stronger effect = higher value
In short: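 wt1 yeast, compound-treated; % growth inhibition vs vehicle control.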

[3] = NCI Yeast Anticancer Drug Screen. Data for the rad50EPP+ strain (AID 151);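 also: 0% = growth of vehicle-treated control cultures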; conditions: S. cerevisiae rad50 mutant strain, stronger effect = higher value
In short: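 Read-out is yeast growth inhibition relative to vehicle; cells used were the rad50EPP+ strain.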

[4] = NCI Yeast Anticancer Drug Screen. Data for the rad50 strain (AID 155);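 also: 0% = growth of vehicle-only cultures of the same strain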; conditions: S. cerevisiae rad50 strain growth inhibition, stronger effect = higher value
In short: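 Genetically altered yeast (DNA repair pathway); compound treatment; growth inhibition vs vehicle ctrl.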

[5] = NCI Yeast Anticancer Drug Screen. Data for the mec2-1 strain (AID 157); conditions: S. cerevisiae mec2-1 strain, stronger effect = higher value
In short: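 Using mec2-1 yeast: add compound, measure growth, express inhibition versus vehicle-treated cultures.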

[6] = NCI Yeast Anticancer Drug Screen. Data for the rad14 strain (AID 159);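 also: 0% = growth of vehicle-treated control cultures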; conditions: S. cerevisiae rad14 strain growth inhibition, stronger effect = higher value
In short: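 Test compounds were applied to a repair-deficient yeast strain. Its growth was then compared with that of cultures given vehicle alone, and inhibition was expressed relative to those controls.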

[7] = NCI Yeast Anticancer Drug Screen. Data for the sgs1 mgt1 strain (AID 161);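 also: 0% = growth of cultures given vehicle only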; conditions: S. cerevisiae sgs1 mgt1 strain, stronger effect = higher value
In short: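 This yeast growth screen uses a strain with defined DNA-repair lesions; compound-treated growth is compared with vehicle-treated growth.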

[8] = NCI Yeast Anticancer Drug Screen. Data for the CLN2oe strain (AID 163);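 also: 0% = growth of vehicle-only control cultures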; conditions: S. cerevisiae CLN2oe strain, stronger effect = higher value
In short: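 Whole-cell yeast growth assay. A strain engineered for altered cell-cycle control received compound, and inhibition relative to vehicle-treated cultures was recorded.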

[9] = NCI Yeast Anticancer Drug Screen. Data for the cln2 rad14 strain (AID 165);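 also: 0% = growth equal to vehicle treated cultures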; conditions: S. cerevisiae cln2 rad14 strain, stronger effect = higher value
In short: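 Yeast strain cln2 rad14, bearing defects in cell cycle control and DNA repair, serves as the test system; values reflect growth inhibition compared with vehicle.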

[10] = NCI Yeast Anticancer Drug Screen. Data for the bub3 strain (AID 167); conditions: S. cerevisiae bub3 mutant strain, stronger effect = higher value
In short: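 Yeast carrying a defined mutation is treated with each compound, and growth is compared with that of vehicle-exposed cells to give inhibition.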

[11] = NCI Yeast Anticancer Drug Screen. Data for the wt2 strain (AID 169);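 also: 0% = growth of vehicle-treated yeast cultures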; conditions: S. cerevisiae wt2 strain growth inhibition, stronger effect = higher value
In short: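 Treated yeast vs. vehicle-treated yeast: growth inhibition determined.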

[12] = NCI Yeast Anticancer Drug Screen. Data for the mlh1 strain (AID 171);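 also: 0% = growth of vehicle-treated control cultures of the same strain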; conditions: S. cerevisiae mlh1 strain growth inhibition, stronger effect = higher value
In short: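 A yeast strain with a defined genetic lesion serves as the test organism. Cultures receive compound or vehicle, and growth is measured.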

[13] = NCI Yeast Anticancer Drug Screen. Data for the sgs1 strain (AID 173);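 also: 0% = growth of vehicle-only control cultures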; conditions: S. cerevisiae sgs1 mutant, stronger effect = higher value
In short: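 A genetically defined yeast mutant is incubated with the test compound, and its growth is compared to that of the same strain given vehicle.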

[14] = NCI Yeast Anticancer Drug Screen. Data for the mlh1 rad18 strain (AID 175); conditions: S. cerevisiae mlh1 rad18 strain growth inhibition, stronger effect = higher value
In short: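 Steps: expose repair-defective yeast to compound; measure growth; express inhibition against vehicle-treated controls.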

[15] = NCI Yeast Anticancer Drug Screen. Data for the rad18 strain (AID 177); conditions: S. cerevisiae rad18 mutant growth inhibition, stronger effect = higher value
In short: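 Measured value is growth inhibition of a yeast strain bearing a DNA repair alteration, referenced to vehicle-treated cells.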

[16] = at 5.0 µM (retest, dose inferred, filed as 0.5)
[17] = at 50.0 µM (retest, dose inferred, filed as 5.0)

Measured: growth inhibition

O=S(=O)(N/N=C/c1cccc(Cl)c1)c1ccccc1
active: [1]; at 33.0 µM 88% | [1]; at 100.0 µM 99% | [2]; at 100.0 µM 99% | [4]; at 33.0 µM 87% | [4]; [17] 92% | [4]; at 50.0 µM 89.9% | [4]; at 100.0 µM 98% | [5]; at 100.0 µM 91% | [6]; at 33.0 µM 73% | [6]; at 100.0 µM 99% | [7]; [17] 86% | [8]; at 33.0 µM 84% | [8]; at 100.0 µM 82% | [9]; [17] 89% | [10]; at 33.0 µM 79% | [10]; [17] 88% | [10]; at 100.0 µM 98% | [11]; at 33.0 µM 86% | [11]; at 100.0 µM 99% | [12]; at 33.0 µM 83% | [12]; at 100.0 µM 99% | [13]; at 33.0 µM 77% | [13]; at 100.0 µM 99% | [14]; [17] 95% | [14]; at 50.0 µM 96.8% | [15]; at 33.0 µM 86% | [15]; at 100.0 µM 99%
inactive: [1]; at 1.2 µM -4% | [1]; at 3.7 µM -3% | [1]; at 11.0 µM 8% | [2]; at 1.2 µM 0% | [2]; at 3.7 µM 4% | [2]; at 11.0 µM 3% | [2]; at 33.0 µM 65% | [3]; at 1.2 µM 4% | [3]; at 3.7 µM 8% | [3]; at 11.0 µM 18% | [3]; at 33.0 µM 18% | [3]; at 100.0 µM 25% | [4]; at 1.2 µM -1% | [4]; at 3.7 µM -1% | [4]; [16] -14% | [4]; at 11.0 µM 7% | [5]; at 1.2 µM -3% | [5]; at 3.7 µM 4% | [5]; [16] -18% | [5]; at 11.0 µM 13% | [5]; at 33.0 µM 54% | [5]; [17] 66% | [5]; at 50.0 µM 55.5% | [6]; at 1.2 µM -7% | [6]; at 3.7 µM -6% | [6]; at 11.0 µM -1% | [7]; [16] -1% | [7]; at 50.0 µM 63.7% | [8]; at 1.2 µM -10% | [8]; at 3.7 µM -7% | [8]; at 11.0 µM 27% | [9]; [16] 20% | [9]; at 50.0 µM 67.4% | [10]; at 1.2 µM 1% | [10]; at 3.7 µM 1% | [10]; [16] -12% | [10]; at 11.0 µM 11% | [10]; at 50.0 µM 63.3% | [11]; at 1.2 µM -4% | [11]; at 3.7 µM -4% | [11]; at 11.0 µM 0% | [12]; at 1.2 µM -3% | [12]; at 3.7 µM 0% | [12]; at 11.0 µM 11% | [13]; at 1.2 µM 1% | [13]; at 3.7 µM 4% | [13]; at 11.0 µM 18% | [14]; [16] 57% | [15]; at 1.2 µM -3% | [15]; at 3.7 µM 1% | [15]; at 11.0 µM 29%

O=C(O)c1[nH]c(=O)c2ccccc2c1Nc1ccccc1
inactive: [1]; at 1.2 µM -2% | [1]; at 3.7 µM -1% | [1]; at 11.0 µM 2% | [1]; at 33.0 µM 4% | [1]; at 100.0 µM 3% | [2]; at 1.2 µM -1% | [2]; at 3.7 µM -2% | [2]; at 11.0 µM -2% | [2]; at 33.0 µM -1% | [2]; at 100.0 µM 1% | [3]; at 1.2 µM -3% | [3]; at 3.7 µM -2% | [3]; at 11.0 µM 0% | [3]; at 33.0 µM -1% | [3]; at 100.0 µM 6% | [4]; at 1.2 µM -3% | [4]; at 3.7 µM -1% | [4]; [16] -6% | [4]; at 11.0 µM 1% | [4]; at 33.0 µM 4% | [4]; [17] -11% | [4]; at 50.0 µM -0.85% | [4]; at 100.0 µM 0% | [5]; at 1.2 µM -3% | [5]; at 3.7 µM -3% | [5]; [16] -13% | [5]; at 11.0 µM -2% | [5]; at 33.0 µM 1% | [5]; [17] -24% | [5]; at 50.0 µM -1.2% | [5]; at 100.0 µM 3% | [6]; at 1.2 µM -3% | [6]; at 3.7 µM -3% | [6]; at 11.0 µM 1% | [6]; at 33.0 µM 1% | [6]; at 100.0 µM 2% | [7]; [16] 0% | [7]; [17] 5% | [7]; at 50.0 µM 10.3% | [8]; at 1.2 µM -3% | [8]; at 3.7 µM 1% | [8]; at 11.0 µM -2% | [8]; at 33.0 µM -1% | [8]; at 100.0 µM 1% | [9]; [16] -23% | [9]; [17] 41% | [9]; at 50.0 µM -10.4% | [10]; at 1.2 µM -2% | [10]; at 3.7 µM -2% | [10]; [16] -4% | [10]; at 11.0 µM -3% | [10]; at 33.0 µM -3% | [10]; [17] -11% | [10]; at 50.0 µM -6.6% | [10]; at 100.0 µM -2% | [11]; at 1.2 µM -3% | [11]; at 3.7 µM -3% | [11]; at 11.0 µM -2% | [11]; at 33.0 µM -4% | [11]; at 100.0 µM 0% | [12]; at 1.2 µM -2% | [12]; at 3.7 µM 0% | [12]; at 11.0 µM 0% | [12]; at 33.0 µM 1% | [12]; at 100.0 µM 4% | [13]; at 1.2 µM -7% | [13]; at 3.7 µM -3% | [13]; at 11.0 µM 1% | [13]; at 33.0 µM 1% | [13]; at 100.0 µM 2% | [15]; at 1.2 µM -2% | [15]; at 3.7 µM -1% | [15]; at 11.0 µM 0% | [15]; at 33.0 µM 0% | [15]; at 100.0 µM 6%

Cc1cc(Cl)nc2nc(Cl)c(N)cc12
inactive: [1]; at 1.2 µM -8% | [1]; at 3.7 µM -3% | [1]; at 11.0 µM -10% | [1]; at 33.0 µM 16% | [1]; at 100.0 µM 69% | [2]; at 1.2 µM -16% | [2]; at 3.7 µM -7% | [2]; at 11.0 µM -2% | [2]; at 33.0 µM 2% | [2]; at 100.0 µM 27% | [3]; at 1.2 µM -17% | [3]; at 3.7 µM -17% | [3]; at 11.0 µM -13% | [3]; at 33.0 µM 0% | [3]; at 100.0 µM 49% | [4]; at 1.2 µM -4% | [4]; at 3.7 µM -18% | [4]; [16] 11% | [4]; at 11.0 µM -4% | [4]; at 33.0 µM 8% | [4]; [17] 55% | [4]; at 50.0 µM 38.6% | [4]; at 100.0 µM 51% | [5]; at 1.2 µM -13% | [5]; at 3.7 µM -17% | [5]; [16] 7% | [5]; at 11.0 µM -7% | [5]; at 33.0 µM 32% | [5]; [17] 62% | [5]; at 50.0 µM 62.9%
